Results on 8 molecules are retold here after PubChem BioAssay (NCI).

The panel holds about 83,000 compounds, 20% with a hit somewhere; the sample as a whole holds those more often.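 Each cell line was grown in a 96-well plate and treated with one concentration of compound for 48 hours. Values below 10 were considered active.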 Values without a mark were called inactive. Activity calls are given as the source filed them.

Among the test systems are RPMI-8226 leukemia; OVCAR-8 ovarian; OVCAR-5 ovarian; OVCAR-4 ovarian; SK-OV-3 ovarian; IGROV1 ovarian; OVCAR-3 ovarian; HS 578T breast; NCI/ADR-RES ovarian; T-47D breast; MDA-MB-435 melanoma; SW-620 colon; MCF7 breast; HCT-116 colon; KM12 colon; BT-549 breast; HCC-2998 colon.
Common to all, as to assay: NCI-60 one-dose screen, 48 h (100 = growth as untreated, 0 = no growth, -100 = all killed)
Holding throughout (settings): 10 µM unless noted

Regarding `NC(=O)CSSCC(N)=O`, the growth is 91.4% in the experiment on RPMI-8226 leukemia; 101% in the experiment with OVCAR-8 ovarian; 105% with OVCAR-5 ovarian; 111% in the experiment on OVCAR-4 ovarian; 109% with SK-OV-3 ovarian; 97.8% in the experiment with IGROV1 ovarian. The growth with OVCAR-3 ovarian was 114%; in the experiment with HS 578T breast, 97.6%; in the experiment with NCI/ADR-RES ovarian, 105%; with T-47D breast it was 103%; with MDA-MB-435 melanoma, 91.6%; in the experiment on SW-620 colon it was 95.3%. Moreover, the growth was 103% in the experiment with MCF7 breast, 91.6% in the experiment on HCT-116 colon and 101% in the experiment with KM12 colon.

For `N#Cc1c(-c2ccccc2)nc2c(c(-c3ccccc3)nn2-c2ccccc2)c1-c1ccc(O)cc1`, the growth in the experiment with RPMI-8226 leukemia was 12.9%; in the experiment with OVCAR-5 ovarian it was 81.2%; with OVCAR-4 ovarian, 72.2%; with SK-OV-3 ovarian it was 71.1%; with IGROV1 ovarian, 72%; with OVCAR-3 ovarian, 54.2%. In addition, the growth in the experiment with HS 578T breast is 15.9%; with NCI/ADR-RES ovarian, 70.5%; with T-47D breast it was 35.3%; with BT-549 breast, 59.7%; in the experiment on MDA-MB-435 melanoma, 51.5%; with SW-620 colon, 16.5%. Moreover, the growth is 14.8% with MCF7 breast, 34.8% in the experiment with HCT-116 colon, 72% in the experiment on HCC-2998 colon and 47.1% in the experiment with KM12 colon.

With `O=[N+]([O-])c1ccc(N=Nc2cc(S(=O)(=O)O)c3cccc(S(=O)(=O)O)c3c2O)cc1`, the growth in the experiment on RPMI-8226 leukemia was 104%; in the experiment on OVCAR-5 ovarian, 113%; in the experiment with OVCAR-4 ovarian it was 114%; in the experiment with SK-OV-3 ovarian, 102%; in the experiment with IGROV1 ovarian, 72.8%; with OVCAR-3 ovarian it was 121%. Besides, the growth with HS 578T breast is 130%; with NCI/ADR-RES ovarian, 104%; in the experiment on T-47D breast it was 108%; in the experiment with BT-549 breast it was 105%; with MDA-MB-435 melanoma it was 86%; in the experiment on SW-620 colon, 112%. The growth was 97.7% with MCF7 breast, 97.7% in the experiment on HCT-116 colon, 112% in the experiment on HCC-2998 colon and 118% with KM12 colon.

For `CCCCN1C=CCN(CCCC)C1`, the growth was 37.9% in the experiment on RPMI-8226 leukemia; 44.2% in the experiment with OVCAR-8 ovarian; 82.7% with OVCAR-5 ovarian; 42.6% with OVCAR-4 ovarian; 84.2% in the experiment with SK-OV-3 ovarian; 46.4% in the experiment with IGROV1 ovarian. Moreover, the growth is 13.1% in the experiment with OVCAR-3 ovarian; 88.9% in the experiment on HS 578T breast; 108% in the experiment with NCI/ADR-RES ovarian; 6.14% (active) in the experiment on T-47D breast; 6.59% (active) in the experiment on MDA-MB-435 melanoma; 73.4% in the experiment on SW-620 colon. In addition, the growth with MCF7 breast was 32.5%; with HCT-116 colon it was 34%; with HCC-2998 colon it was 46.2%; with KM12 colon it was 22.9%.

Take `COc1ccc(-c2nc(S(=O)(=O)c3ccccc3)c(S(=O)CC(=O)N3CCC(C)CC3)o2)cc1` (stereo unspecified): the growth in the experiment with RPMI-8226 leukemia was -14.6% (active); in the experiment on OVCAR-5 ovarian it was 48%; with OVCAR-4 ovarian it was 28.8%; with SK-OV-3 ovarian, 92.2%; with IGROV1 ovarian it was 25.6%; with OVCAR-3 ovarian, -42.6% (active). For the same molecule, the growth is 77.7% with HS 578T breast; 59.7% with NCI/ADR-RES ovarian; 15.6% in the experiment with T-47D breast; 57.2% in the experiment with MDA-MB-435 melanoma; 1.06% (active) with SW-620 colon; 24.3% in the experiment on MCF7 breast. Further, the growth was -55.9% (active) in the experiment with HCT-116 colon, 90.6% in the experiment with HCC-2998 colon and 68.1% in the experiment on KM12 colon.

For `N#C/C(=C\c1cccc(C#N)c1)c1ccccc1`, the growth with OVCAR-8 ovarian is 111%; in the experiment on OVCAR-5 ovarian, 100%; in the experiment with OVCAR-4 ovarian, 98.8%; with SK-OV-3 ovarian, 105%; in the experiment on IGROV1 ovarian, 107%; in the experiment on OVCAR-3 ovarian, 105%. Moreover, the growth with HS 578T breast was 106%; in the experiment on NCI/ADR-RES ovarian it was 101%; with T-47D breast it was 78.7%; in the experiment with BT-549 breast, 102%; in the experiment with MDA-MB-435 melanoma, 100%; in the experiment on SW-620 colon, 105%. In addition, the growth was 105% in the experiment with MCF7 breast, 94.2% with HCT-116 colon, 93.1% with HCC-2998 colon and 102% with KM12 colon.

On to `COc1cc(C2C3=C(COC3=O)N(CCO)c3cc4c(cc32)CCC4)cc(OC)c1OC` (stereo unspecified), for which the growth in the experiment on RPMI-8226 leukemia is 17.9%; with OVCAR-8 ovarian, 31.5%; with OVCAR-5 ovarian, 8% (active); with OVCAR-4 ovarian it was 23.3%; in the experiment with SK-OV-3 ovarian, -32.1% (active); in the experiment with IGROV1 ovarian, 8.46% (active). For the same molecule, the growth with OVCAR-3 ovarian was -33.4% (active); in the experiment on HS 578T breast, 14.5%; in the experiment on NCI/ADR-RES ovarian it was -74.5% (active); with T-47D breast, 54.1%; in the experiment on MDA-MB-435 melanoma, -9.03% (active); in the experiment with SW-620 colon, 21.4%. Besides, the growth was -16.2% (active) in the experiment on MCF7 breast, -35.3% (active) in the experiment on HCT-116 colon, -32.4% (active) in the experiment with HCC-2998 colon and -16.9% (active) in the experiment on KM12 colon.

For the molecule `CCN(CC)c1ccc(C(=O)c2ccccc2)cc1`, the growth in the experiment on RPMI-8226 leukemia was 95.8%; in the experiment on OVCAR-5 ovarian, 100%; in the experiment with OVCAR-4 ovarian, 97.3%; in the experiment with SK-OV-3 ovarian, 98.6%; in the experiment on IGROV1 ovarian it was 89.8%; in the experiment with OVCAR-3 ovarian, 103%. Besides, the growth was 102% with HS 578T breast; 89.4% in the experiment on NCI/ADR-RES ovarian; 83.3% with T-47D breast; 109% with BT-549 breast; 105% in the experiment on MDA-MB-435 melanoma; 102% with SW-620 colon. For the same molecule, the growth is 98.7% in the experiment with MCF7 breast, 91.3% in the experiment with HCT-116 colon, 107% in the experiment on HCC-2998 colon and 101% with KM12 colon.
